Where “and” joins values, the source holds several entries; their conditions need not be identical. Equal values may be shown once. Records with an inconclusive call do not appear. Where a structure was tested more than once in an assay, its records may differ in their call. Calls of active or inactive are those of the source. Rule for the calls, unless noted: active = hit-call score of the fitted dose curve at least 0.9, where 1 is the maximum; inactive = score below 0.9.

For orientation: AC50 means the concentration giving half of the maximal activity seen.

The subject of one test is DIO3 (gene 1735). Briefly: CCTE_GLTED_hDIO3: CCTE's human Deiodinase 3 (DIO3) Inhibition Assay, Great Lakes Toxicology and Ecology Division (GLTED) Lab (AID 2284055; active = hit-call score of the fitted dose curve at least 0.9, where 1 is the maximum;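 note: potency is for inhibition seen as loss of released iodide signal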). The method in brief: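 hDIO3 (adenovirus-expressed) + test chemical, 3 h incubation; free iodide quantified by Sandell-Kolthoff reaction, absorbance read-out. DMSO negative control, n=3.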
The nature of test [1]: CCTE_Shafer_MEA_dev_LDH: CCTE's Lactate Dehydrogenase Assay for Cytotoxicity in the Neural Network Formation Assay, Shafer Lab (AID 2284068; active = hit-call score of the fitted dose curve at least 0.9, where 1 is the maximum;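 note: exposure for twelve days from plating with re-dosing on DIV 5 and 9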). The method in brief:
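Developing rat cortical networks on MEA plates are exposed to compound for 12 days from plating. LDH activity is measured spectrophotometrically, with DMSO as baseline.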

The nature of test [2]: CCTE_Shafer_MEA_acute_AB: CCTE's Alamar Blue Assay for Cytotoxicity in the Neural Acute Assay, Shafer Lab (AID 2284069; active = hit-call score of the fitted dose curve at least 0.9, where 1 is the maximum;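 note: active compounds lower the viability signal compared with DMSO wells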). In a few lines:
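Cytotoxicity endpoint for acute MEA exposures of primary rat cortical neurons on day 13 or 15. Resazurin reduction is read fluorescently at 544/590 nm, with DMSO as the negative-control baseline.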

Test [3] can be described thus: CCTE_Shafer_MEA_dev_AB: CCTE's Alamar Blue Assay for Cytotoxicity in the Neural Network Formation Assay, Shafer Lab (AID 2284083; active = hit-call score of the fitted dose curve at least 0.9, where 1 is the maximum;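 note: resazurin reduction fluorescence as viability of cultured neurons; twelve days of exposure from plating with re-dosing on DIV 5 and 9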). In a few lines:
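Cytotoxicity companion to the developmental MEA: primary rat cortical neurons, 12-day exposure starting day 0, compound refreshed DIV 5 and 9; resazurin fluorescence, fitted against DMSO vehicle.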
A general note: Resazurin is reduced to fluorescent resorufin, in cell work by metabolically active cells.

Test [4] can be described thus: CCTE_Shafer_MEA_acute_LDH: CCTE's Lactate Dehydrogenase Assay for Cytotoxicity in the Neural Acute Assay, Shafer Lab (AID 2284086; active = hit-call score of the fitted dose curve at least 0.9, where 1 is the maximum;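 note: active means LDH release rises above DMSO vehicle level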). In a few lines: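 LDH absorbance at 490 nm in medium taken right after 40-min compound exposure; rat primary cortical neuron networks on MEA plates, days post-plating 13 or 15. Increase over DMSO baseline scored as cytotoxicity.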
Test [5] can be described thus: CCTE_Shafer_MEA_dev_mutual_information_norm: CCTE's Neural Network Formation Assay for Mutual Information Normalization, Shafer Lab (AID 2284091).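 For AC50: mutual information between electrodes summarised as area under curve across four recording days; potency is for a decrease in mutual information relative to DMSO.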 The method in brief: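 Shared information across electrodes, tracked on days 5, 7, 9 and 12 of network development and collapsed as trapezoidal area under the curve. Rat cortical cultures were treated continuously from plating, with treatment renewed at feeds on DIV 5 and 9; DMSO baseline, negative-direction fit.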

The nature of test [6]: CCTE_Shafer_MEA_dev_correlation_coefficient_mean: CCTE's Neural Network Formation Assay for Mean Correlation Coefficient, Shafer Lab (AID 2284093).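 For AC50: well mean pairwise spike train correlation integrated as AUC over recording days 5 to 12; potency fitted for loss of correlation relative to DMSO vehicle wells.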 The method in brief: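 Extracellular firing from rat cortical networks on 48-well MEAs, DMSO-referenced, negative fitting direction. Compound present from plating to DIV12; mean pairwise correlation per well integrated over DIV5–12 recordings by trapezoidal AUC.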

A short description of test [7]: UKN2_HCS_IMR90_neural_migration: University of Konstanz (UKN) Leist Lab Neural Crest Cell Migration Assay in human induced IMR90 Pluripotent Stem Cells (UKN2) (AID 2284204). To be noted: actives raise or lower the signal. The method in brief:
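High-content imaging of calcein-AM and Hoechst stained cells quantifies migration into a stopper-defined gap after 24 h compound exposure. Neural crest cells from IMR90 iPSC migrated 24 h in EGF/FGF N2-S medium before dosing; DMSO baseline.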

Test [8] in a line: IUF_NPC1b_proliferation_BrdU_72hr: Leibniz Research Institute for Environmental Medicine (IUF) 72-hour Neural Progenitor Cell Bromodeoxyuridine (BrdU) Proliferation Assay (NPC1b) (AID 2284207). In a few lines: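 Human fetal cortex-derived (GW 16-19) neural progenitor spheres, 0.25-0.35 mm, one per well in EGF/FGF proliferation medium, exposed to compound for 72 h at 37C, pH 7.2-7.6. BrdU incorporation over the final 16 h read by luminescence ELISA, relative to DMSO.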

The nature of test [9]: IUF_NPC1a_proliferation_area_72hr: Leibniz Research Institute for Environmental Medicine (IUF) 72-hour Neural Progenitor Cell Proliferation Area Assay (NPC1a) (AID 2284208). The method in brief:
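hNPC spheres (human fetal cortex, GW 16-19), one per poly-Hema U-bottom well; EGF+FGF medium; dosed day 0, no re-dosing; 72 h, 37C, 5% CO2; phase-contrast sphere area; DMSO = baseline; minus-GF = positive ctrl.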

A short description of test [10]: IUF_NPC1_viability_72hr: Viability Assessment at 72 hours in the Leibniz Research Institute for Environmental Medicine (IUF) Neural Progenitor Cell Proliferation Assay (NPC1) (AID 2284209). The method in brief: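 Alamar blue fluorescence (RFU) after 72 h exposure, normalized to DMSO baseline. hNPC spheres from GW 16-19 fetal cortex, single sphere per well in growth-factor medium; no compound renewal.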

A short description of test [11]: CCTE_Mundy_HCI_Cortical_Synap_Neur_Matur_NeuriteSpotCountPerNeuriteLength: CCTE's Synaptogenesis and Neurite Maturation Assay in rat cortical cells for Neurite Spot Count per Neurite Length, Mundy Lab (AID 2284210). In a few lines: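 Synaptophysin spots per unit neurite length, measured by automated imaging of MAP2/synaptophysin/Hoechst-stained neurons. Cultures from rat cortex received chemical at DIV 7 with media change through DIV 12; glial growth arrested by AraC at DIV 5; DMSO baseline.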

Test [12] in a line: CCTE_Mundy_HCI_Cortical_Synap_Neur_Matur_BPCount: CCTE's Synaptogenesis and Neurite Maturation Assay in rat cortical cells for Branch Point Count, Mundy Lab (AID 2284211). The method in brief:
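In this multiplexed morphology assay, cortical cells from rat receive chemicals at DIV 7 and are fixed at DIV 12, then immunostained and imaged; branch points are counted, with DMSO as baseline.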

A short description of test [13]: CCTE_Mundy_HCI_Cortical_NOG_NeuriteCount: CCTE's Neurite Outgrowth Assay in rat cortical cells for Neurite Count, Mundy Lab (AID 2284212).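 Note: cells fixed about two days after chemical exposure began.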 In a few lines:
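Rat cortical primary cells; compound added 2 h post-plating, 1/10 dilution of working solution. Anti-betaIII-tubulin/AF488 ICC; ArrayScan neurite count vs DMSO.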

Test [14] can be described thus: CCTE_Mundy_HCI_Cortical_NOG_NeuriteLength: CCTE's Neurite Outgrowth Assay in rat cortical cells for Neurite Length, Mundy Lab (AID 2284213).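 For AC50: neurites imaged about 48 to 50 h after chemical exposure began.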 The method in brief:
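First, rat primary cortical cells were plated and, 2 h later, given test chemical as a 1/10 dilution. Finally, βIII-tubulin immunostaining enabled automated imaging of neurite length.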

Test [15] in a line: CCTE_Mundy_HCI_Cortical_Synap_Neur_Matur_NeuriteLength: CCTE's Synaptogenesis and Neurite Maturation Assay in rat cortical cells for Neurite Length, Mundy Lab (AID 2284214). The method in brief:
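Read-out: high-content imaging of MAP2-labelled neurites, with synaptophysin and Hoechst co-stain, in rat cortical cultures fixed at DIV 12. Activity fitted in positive direction relative to DMSO baseline.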

Test [16] can be described thus: CCTE_Mundy_HCI_Cortical_Synap_Neur_Matur_NeuriteSpotCountPerNeuron: CCTE's Synaptogenesis and Neurite Maturation Assay in rat cortical cells for Neurite Spot Count per Neuron Count, Mundy Lab (AID 2284215). In a few lines:
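Read-out: neurite-associated synaptophysin puncta per neuron, imaged by high-content analysis after MAP2, synaptophysin and Hoechst staining. Rat primary cortical cultures, dosed DIV 7 through DIV 12; DMSO served as baseline.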

Test [17] in a line: UKN5_HCS_SBAD2_cell_viability: Viability Assessment in the University of Konstanz (UKN) Leist Lab Neurite Outgrowth Assay in human iPSC-derived immature Dorsal Root Ganglia Neurons (UKN5) (AID 2284056). The method in brief: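 iPSC-derived immature peripheral neurons (SBAD2) seeded on Matrigel with CHIR99021, SU5402 and DAPT, dosed 1 h later for 24 h. Viability from Hoechst H-33342 and calcein-AM live staining, high-content imaging; bidirectional fit versus DMSO.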

The nature of test [18]: UKN5_HCS_SBAD2_neurite_outgrowth: University of Konstanz (UKN) Leist Lab Neurite Outgrowth Assay in human iPSC-derived immature Dorsal Root Ganglia Neurons (UKN5) (AID 2284070). To be noted: actives raise or lower the signal. In a few lines:
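Cryopreserved SBAD2 peripheral neurons were seeded at 100.000 cells/cm2 in N2-S/KSR medium containing CHIR99021, SU5402 and DAPT, then exposed to compounds for 24 h. Neurite area from calcein-AM high-content imaging was fitted bidirectionally against DMSO.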

Test [19] is described as follows: UKN4_HCS_LUHMES_neurite_outgrowth: University of Konstanz (UKN) Leist Lab Neurite Outgrowth Assay in human LUHMES cells (UKN4) (AID 2284206). To be noted: actives raise or lower the signal. In a few lines:
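Read-out: calcein-AM neurite area by high-content fluorescence imaging, with Hoechst H-33342 viability counterstain, after 24 h chemical exposure of day-2 differentiated LUHMES cells. Activity fitted bidirectionally against DMSO baseline.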

For the compound `CC(C)=CC1C(C(=O)OCc2coc(Cc3ccccc3)c2)C1(C)C` (stereo unspecified), the results for the AC50 (in the test with DIO3 (gene 1735); in test [1]) were 40.5 µM (active) and 14.1 µM (active), respectively. In addition, the call in [2], in test [3], in test [4], in [5] and in [6] was inactive.
As to `C=C(C)CN(CC)c1c([N+](=O)[O-])cc(C(F)(F)F)cc1[N+](=O)[O-]`, the concentration at half-maximal activity (AC50) is 14.5 µM (active) in test [1]; 15.6 µM (active) in test [3]; 12.8 µM (active) in [5]; 14 µM (active) in test [6]; 92.8 µM (active) in [8]; 6.36 µM (active) in [11]. Moreover, the AC50 in test [12] was 6.23 µM (active); in test [13], 65.1 µM (active); in [14], 32.4 µM (active); in test [15] it was 5.64 µM (active); in test [16] it was 6.14 µM (active). In addition, the compound was called inactive in test [2], in [7], in test [9] and in test [10].
Take `CNC(=O)Oc1cccc2ccccc12`: the AC50 in [1] is 15 µM (active) and 25.1 µM (active); in test [3], 15 µM (active); in test [5], 8.41 µM (active) and 15 µM (active); in test [6], 12.8 µM (active). The outcome in [2], in test [3], in [6], in test [8], in [9] and in test [10] was inactive. Further, the compound was classed as inactive in test [11], in test [12], in test [13], in [14] and in test [16].
For `COC(=O)N(C(=O)N1CO[C@@]2(C(=O)OC)Cc3cc(Cl)ccc3C2=N1)c1ccc(OC(F)(F)F)cc1`, the half-maximal activity concentration (AC50) in [1] is 7.61 µM (active); in [3], 2.98 µM (active); in test [6], 15 µM (active); in test [8] it was 0.483 µM (active). Further, the outcome in [4], in test [5], in test [7], in test [9], in [10] and in [11] was inactive. The outcome in test [12], in [13], in [14], in test [15] and in test [16] was inactive.
Consider `CS(=O)(=O)c1ccc(C(=O)C2C(=O)CCCC2=O)c([N+](=O)[O-])c1`, for which the half-maximal activity concentration (AC50) with DIO3 (gene 1735) is 46.3 µM (active). The compound was classed as inactive in test [1], in test [3], in [5], in test [6], in test [7] and in [8]. The compound was classed as inactive in test [9], in test [10], in [11], in test [12], in [13] and in test [14]. Further, the outcome in test [15] and in test [16] was inactive.
For the compound `COP(=S)(OC)SCn1nnc2ccccc2c1=O`, the AC50 was 47.2 µM (active) in [17]; 22.7 µM (active) in [1]; 35.1 µM (active) in [18]; 26.2 µM (active) in test [3]; 0.00499 µM (active) in [5]; 15 µM (active) in [6]. The half-maximal activity concentration (AC50) is 19.6 µM (active) in test [7] and 15.4 µM (active) in test [19]. Also, the call in test [2], in [4], in test [8], in [9], in test [10] and in test [11] was inactive. The compound was classed as inactive in [12], in [13], in [14], in test [15] and in [16].

(Values after PubChem BioAssay (EPA / NIEHS).)
